Compounds without any hit were thinned out: in the full panel of roughly 83,000, 20% have a hit.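 Negative percent growth values reflect cell death: -40 means 40% of the cells present at the start died, and -100 means all died.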 Active and inactive are the calls of the source. Rule for the calls: active = growth percent below 10; inactive = the rest.
Columns and labels:
Test in all cases: NCI-60 one-dose screen, 48 h (100 = growth as untreated, 0 = no growth, -100 = all killed)
Details in all cases: 10 µM unless noted
[1] = tested on: DU-145 prostate
[2] = tested on: K-562 leukemia
[3] = tested on: MALME-3M melanoma
[4] = tested on: MDA-MB-231 breast
[5] = tested on: RXF 393 renal
[6] = tested on: SF-268 CNS
[7] = tested on: SF-295 CNS
[8] = tested on: SF-539 CNS
[9] = tested on: UACC-257 melanoma
[10] = tested on: M14 melanoma
[11] = tested on: HCT-15 colon
[12] = tested on: HT29 colon
[13] = tested on: SNB-75 CNS
[14] = tested on: SNB-19 CNS
[15] = tested on: U251 CNS
[16] = tested on: PC-3 prostate
[17] = tested on: SK-MEL-5 melanoma
[18] = tested on: UACC-62 melanoma
[19] = tested on: LOX IMVI melanoma
[20] = tested on: SK-MEL-28 melanoma

Measured: growth

COc1ccc(-c2cn(Cc3ccc4c(Br)cc(Br)c(O)c4n3)nn2)cc1
inactive: [1] 89.7% | [2] 39.1% | [3] 82.7% | [4] 93.9% | [5] 91.8% | [6] 91.3% | [7] 104% | [8] 101% | [9] 87.9% | [10] 83.3% | [11] 39.3% | [12] 89.5% | [13] 71.6% | [14] 96.9% | [15] 97.3% | [16] 91.4% | [17] 98.6% | [18] 95.6% | [19] 49.4% | [20] 96.3%

CN(C)CCOc1nc2c3cc([N+](=O)[O-])ccc3nn2c2ccccc12
inactive: [1] 32.2% | [2] 26.3% | [3] 52.4% | [4] 66.4% | [5] 24.3% | [6] 56.6% | [8] 51.6% | [9] 78.9% | [10] 47.3% | [11] 25.9% | [12] 26.1% | [13] 77.1% | [14] 19.5% | [15] 21% | [16] 47.1% | [17] 45.6% | [18] 41.8% | [19] 20.2% | [20] 93.7%
active: [7] 9.28%

O=C1C(Nc2ccc(Br)cc2)=C(I)C(=O)c2ncccc21
inactive: [1] 20.5% | [5] 45.8% | [6] 46.2% | [7] 86.6% | [8] 15.3% | [9] 49.3% | [10] 10.4% | [12] 54.7% | [13] 26.4% | [14] 68.3% | [15] 32% | [16] 39.3% | [20] 63.7%
active: [2] 5.98% | [3] -6.23% | [4] 6.88% | [11] 6.76% | [17] -17.7% | [18] 9.48% | [19] -3%

CCN(CC)CCOc1ccc(/C(=C(\C)Cc2ccc(OC)cc2)c2ccc(O)cc2)cc1
active: [2] -56.7% | [3] -76.7% | [5] 6.99% | [7] -25.3% | [8] -50.8% | [9] -62.9% | [10] -77.3% | [11] 5.11% | [12] -70.5% | [15] -30.3% | [17] -96.4% | [18] -70.7% | [19] -64.9% | [20] -71%
inactive: [1] 53.4% | [4] 24% | [6] 47.9% | [13] 25.1% | [14] 26.6% | [16] 15.2%

Cc1c(N2CCCCC2)[nH]c2ccccc12
inactive: [1] 120% | [2] 113% | [3] 121% | [4] 121% | [5] 116% | [6] 117% | [7] 89% | [8] 121% | [9] 94% | [10] 105% | [11] 131% | [12] 104% | [13] 117% | [14] 116% | [15] 101% | [16] 70.5% | [17] 107% | [18] 110% | [19] 95.3% | [20] 133%

COc1cc(-c2c(-c3ccccc3)c[nH]c2C(=O)NCCCO)c(OC)c2c1OCO2
inactive: [1] 111% | [2] 86.5% | [3] 108% | [4] 88.8% | [5] 93.5% | [6] 99.4% | [7] 101% | [8] 104% | [9] 106% | [10] 105% | [11] 107% | [12] 106% | [13] 92.9% | [14] 97.5% | [15] 104% | [16] 99.1% | [17] 99.1% | [18] 93.7% | [19] 99.5% | [20] 107%

Cc1cc(=O)oc2cc(Oc3nc(-c4ccccc4)cn4c(-c5ccccc5)cnc34)ccc12
inactive: [1] 68% | [2] 61.8% | [4] 50.4% | [5] 28.3% | [6] 64.4% | [7] 54.2% | [8] 54.6% | [9] 65.7% | [10] 67.7% | [11] 68.6% | [12] 53.2% | [14] 64.4% | [15] 67.3% | [16] 39.2% | [17] 38.3% | [18] 81.4% | [19] 56.4% | [20] 67.6%
active: [3] -9.77% | [13] -1.39%

Cc1cccc(C)c1NC(=O)Nc1ccccc1
inactive: [2] 102% | [3] 98.4% | [4] 96.9% | [5] 87.3% | [6] 96.1% | [7] 66.7% | [8] 108% | [9] 98.2% | [10] 109% | [11] 25.5% | [12] 27.3% | [13] 108% | [14] 90.8% | [15] 77.4% | [16] 70.7% | [17] 101% | [18] 71.6% | [19] 69.8% | [20] 108%
active: [1] 9.29%

COc1ccc(-n2c(=O)n(-c3ccc(-c4nc5ccc(F)cc5s4)cc3)c(=O)c3cccnc32)cc1
inactive: [1] 106% | [2] 99.7% | [3] 101% | [4] 97.1% | [5] 129% | [6] 106% | [7] 94.5% | [8] 107% | [9] 94.7% | [10] 107% | [11] 101% | [12] 87.3% | [13] 75.2% | [14] 98.5% | [15] 96.9% | [16] 94.5% | [17] 101% | [18] 87.4% | [19] 99.5% | [20] 107%

CNC1=C([N+](=O)[O-])C(c2ccc(OC)cc2)C(C#N)=C(c2ccc[nH]2)O1 (stereo not given)
inactive: [1] 107% | [2] 95.7% | [3] 97.9% | [4] 104% | [5] 113% | [6] 103% | [7] 101% | [8] 99.2% | [9] 106% | [10] 104% | [11] 106% | [12] 107% | [13] 88.6% | [14] 97% | [15] 101% | [16] 97.1% | [17] 98.2% | [18] 91.8% | [19] 99% | [20] 108%

COc1cccc(/C=C/C(=O)/C=C(/C=C/c2cccc(OC)c2OC)OB(F)F)c1OC
inactive: [1] 55.7% | [2] 32.9% | [3] 32% | [4] 60.3% | [5] 102% | [6] 95.3% | [7] 103% | [8] 57.7% | [9] 28.6% | [10] 61.7% | [11] 29.4% | [12] 49.2% | [13] 65.8% | [14] 77.7% | [15] 36.4% | [16] 57.9% | [17] 93.4% | [18] 42.4% | [19] 18.2% | [20] 50.7%

O=C(OCC(O)C(=O)NC12CC3CC(CC(C3)C1)C2)c1cccc(Br)c1 (stereo not given)
inactive: [1] 105% | [2] 89.4% | [3] 101% | [4] 92% | [5] 110% | [6] 103% | [7] 96.9% | [8] 96.2% | [9] 91.1% | [10] 95.5% | [11] 95.2% | [12] 93.5% | [13] 98.5% | [14] 98.2% | [15] 97.5% | [16] 90.1% | [17] 103% | [18] 92.9% | [19] 95.2% | [20] 103%

COc1cc2c(cc1-c1c(C)noc1C)ncc1nc(C3CCOCC3)n(C3CCC(OC(F)F)CC3)c12 (stereo not given)
inactive: [1] 73.2% | [2] 47.6% | [3] 44.1% | [4] 36.2% | [5] 59% | [6] 64.9% | [7] 53.5% | [8] 56.6% | [9] 47.7% | [10] 54.6% | [11] 33.2% | [12] 25.9% | [13] 12.9% | [14] 75.3% | [15] 75.8% | [16] 44.8% | [17] 27.2% | [18] 25.4% | [19] 24% | [20] 71.1%

CC(C)(C)c1ccc(C(=O)Nc2sc3c(c2C#N)CCC(=O)C3)cc1
inactive: [1] 64.2% | [6] 22.4% | [7] 10.3% | [9] 19.8% | [14] 14.1% | [15] 16.4% | [19] 10.5% | [20] 28.8%
active: [2] 9.48% | [3] -18.6% | [4] -5.45% | [5] -29.9% | [8] -35.6% | [10] 8.73% | [11] -18.5% | [12] 5% | [13] -6.69% | [16] 8.36% | [17] -69.8% | [18] 9.35%

COc1cc(NC(=O)c2cncnc2Nc2ccc3c(ccn3Cc3cccc(F)c3)c2)cc(OC)c1
inactive: [1] 79.9% | [2] 15.4% | [3] 71.6% | [4] 57.4% | [5] 62.5% | [6] 68.9% | [7] 50.4% | [8] 44.4% | [9] 72.7% | [10] 47.2% | [11] 33.7% | [12] 20% | [14] 74.7% | [15] 41.1% | [16] 43.5% | [17] 59.7% | [18] 55% | [19] 40.3% | [20] 59.6%
active: [13] 8.48%

Reference: PubChem BioAssay (NCI)
